Values of other authors, collected in PubChem BioAssay AID977611.
Counter-ions that a name gives are not always drawn. The whole screen tested about 3,900 compounds, of which about 3,900 (100%) were called active. Cut-off not given; nearly all actives show Kd up to about 4200 µM. The set was probably picked from earlier hits. This is one part of the list. Numbered stars: 1 amine (or outer) side, 2 acyl side, 3 side chain; on linkers, the order of the positions; unused ones are H or OH. Starred links: 1 amine or outer side, 2 acyl side, 3 side chain; linkers in the order of their positions; H or OH if unused. Non-standard residues stand in square brackets, D forms with d. Square brackets hold non-standard residues; d marks the D form. Residues, ends and D or L forms follow the SMILES beside them. Peptide text beside a SMILES is read from it. * marks the point of attachment. X1 = O=C([C@H](Cc1ccc(O[P+](O)(O)O)cc1)N[*:1])[*:2]; Orn(CH(NH2)2) = NC(N)NCCC[C@H](N)C(=O)O; Tfa = O=C(C(F)(F)F)*

Assay: PubChem AID 977611
Settings: PDB protein-ligand complexes, literature Kd

## H-TFKEVANAVKISASLM-OH
protein: Calmodulin, PDB entry 2mg5
  Kd: 700 nM (active)

## H-IGTDKELSDLLDFSAMFS-OH
protein: eTAFH domain of AML1-ETO, PDB entry 2knh
  Kd: 7000 nM (active)

## CSCC[C@H](NC(=O)[C@H](CC(C)C)NC(=O)CNC(=O)[C@@H](NC(=O)[C@H](CC(N)=O)NC(=O)[C@H](CCC(=O)O)NC(=O)[C@H](Cc1ccc(O[P+](O)(O)O)cc1)NC(=O)[C@@H](N)C(C)C)C(C)C)C(=O)O (H-V[X1]ENVGLM-OH)
protein: Grb2 SH2 domain, pY-Clamp Ptpn11_pY580, PDB entry 4jmg
  Kd: 1.5 nM (active)

## CC[C@H](C)[C@H](NC(=O)[C@H](CC(=O)O)NC(=O)[C@H](Cc1ccccc1)NC(=O)[C@H](CC(C)C)NC(=O)[C@H](CC(=O)O)NC(=O)CNC(=O)[C@@H](NC(=O)[C@@H](NC(=O)[C@H](CCCCN)NC(=O)[C@H](CC(C)C)NC(=O)[C@H](CCCNC(N)N)NC(=O)[C@H](CCCNC(N)N)NC(=O)[C@H](CO)NC(=O)[C@H](CC(C)C)NC(=O)[C@H](CC(N)=O)NC(=O)[C@H](CCC(=O)O)NC(=O)[C@H](CCSC)NC(=O)[C@@H](N)[C@@H](C)O)C(C)C)[C@@H](C)O)C(=O)N[C@@H](CCSC)C(=O)O (H-TMENLS[Orn(CH(NH2)2)][Orn(CH(NH2)2)]LKVTGDLFDIM-OH)
protein: M11, the BCL-2 Homolog of Murine Gamma-herpesvirus 68, PDB entry 3bl2
  Kd: 1580 nM (active)

## O=C(O)C1(O)C[C@@H](O)C(O)[C@H](O)C1 (stereo partly drawn)
protein: 3-dehydroquinate dehydratase (K170M mutation), PDB entry 4iuo
  Kd: 230000 nM (active)
protein: 3-dehydroquinate dehydratase, PDB entry 4gui
  Kd: 230000 nM (active)

## OC[C@H]1O[C@@H](Oc2ccc3c(c2)Oc2cc(O)ccc2N3)[C@H](O)[C@@H](O)[C@H]1O
protein: PA-I galactophilic lectin, PDB entry 4lk7
  Kd: 9100 nM (active)

## CC(C)(C)OC(=O)N1CC(NC2NC(=O)c3cccnc3N2)C1 (stereo not drawn)
protein: PLASMINOGEN ACTIVATOR INHIBITOR 1, PDB entry 4aqh
  Kd: 290 nM (active)

## Cc1nn(C)c2sc(C(=O)O)cc12
protein: Pantothenate synthetase (T2A, E77G mutation), PDB entry 4fzj
  Kd: 700000 nM (active)

## CC(C)[C@H](NC(=O)[C@@H](NC(=O)[C@@H](NC(=O)[C@H](CO)NC(=O)[C@H](Cc1ccc(O[P+](O)(O)O)cc1)NC(=O)[C@H](CCC(=O)O)NC(=O)[C@@H](NC(=O)[C@@H](NC(=O)[C@@H](N)CO)[C@@H](C)O)C(C)C)[C@@H](C)O)C(C)C)C(=O)N[C@@H](Cc1cnc[nH]1)C(=O)N[C@@H](CO)C(=O)O (H-STVE[X1]STVVHS-OH)
protein: Suppressor of cytokine signaling 3(SOCS3), PDB entry 2hmh
  Kd: 70 nM (active)

## CC(C)[C@H](NC(=O)[C@H](CO)NC(=O)[C@H](CCC(=O)O)NC(=O)[C@@H](N)CC(N)=O)C(=O)N[C@@H](CC(=O)O)C(=O)N[C@@H](Cc1ccc(O[P+](O)(O)O)cc1)C(=O)N[C@@H](CCCNC(N)N)C(=O)N[C@@H](C)C(=O)O (H-NESVD[X1][Orn(CH(NH2)2)]A-OH)
protein: E3 ubiquitin-protein ligase CBL, PDB entry 3bux
  Kd: 2360 nM (active)

## CC(C)[C@H](NC(=O)[C@H](C)NC(=O)[C@@H](N)CCCNC(N)N)C(=O)N[C@@H](CCC(=O)O)C(=O)N[C@@H](CC(N)=O)C(=O)N[C@@H](CCC(N)=O)C(=O)N[C@@H](Cc1ccc(O[P+](O)(O)O)cc1)C(=O)N[C@@H](CO)C(=O)N[C@@H](Cc1ccccc1)C(=O)O (H-[Orn(CH(NH2)2)]AVENQ[X1]SF-OH)
protein: CBL E3 ubiquitin protein ligase, PDB entry 1yvh
  Kd: 43 nM (active)

## H-AASFIDAKKMP-OH
protein: coatomer alpha subunit, PDB entry 4j8g
  Kd: 64500 nM (active)

## H-AAIFYLAG-OH
protein: HIV-1 protease, PDB entry 2nxd
  Kd: 2200 nM (active)

## CC(C)C[C@H](NC(=O)[C@H](CC(C)C)NC(=O)[C@H](CCCCN)NC(=O)[C@H](CCCNC(N)N)NC(=O)[C@H](C)NC(=O)[C@@H]1CCCN1C(=O)[C@H](CC(=O)O)NC(=O)[C@H](Cc1ccc(O)cc1)NC(=O)[C@H](C)N)C(=O)O (H-AYDPA[Orn(CH(NH2)2)]KLL-OH)
protein: ALIX Bro1-V domains (KK268, 269YY mutant), PDB entry 2xs8
  Kd: 24500 nM (active)

## H-ADLIAYFKAATKF-OH
protein: T cell receptor (TCR), PDB entry 1r5w
  Kd: 2900 nM (active)

## H-TIYNTTLKY-NH2
protein: anti-human cytomegalovirus antibody 8f9, PDB entry 3eyf
  Kd: 94 nM (active)

## H-ADLIAYPKAATKF-OH
protein: T cell receptor (TCR), PDB entry 1r5v
  Kd: 33000 nM (active)

## CC[C@H](C)[C@H](NC(=O)[C@H](Cc1c[nH]c2ccccc12)NC(=O)[C@H](CCC(=O)O)NC(=O)[C@H](CC(N)=O)NC(=O)[C@@H](N)CO)C(=O)N[C@@H](CCC(N)=O)C(=O)N1CCC[C@H]1C(=O)N[C@@H](CCCNC(N)N)C(=O)N[C@@H](CC(C)C)C(=O)N1CCC[C@H]1C(=O)N[C@H](C=O)CCC(N)=O (H-SNEWIQP[Orn(CH(NH2)2)]LPQ-aldehyde)
protein: Ephrin type-B receptor 2, PDB entry 2qbx
  Kd: 6000 nM (active)

## CC[C@H](C)[C@H](NC(=O)[C@H](CCCCNC(=O)C(F)(F)F)NC(=O)[C@H](CO)NC(=O)[C@@H](NC(=O)[C@@H]1CCCN1C(=O)[C@H](Cc1c[nH]c2ccccc12)NC(=O)[C@@H](N)CCCN=C(N)N)[C@@H](C)O)C(=O)O (H-RWPTSK(Tfa)I-OH)
protein: Golgi-associated PDZ and coiled-coil motif-containing protein CAL PDZ (CALP) domain, PDB entry 4nmt
  Kd: 14100 nM (active)

## CC[C@H](C)[C@H](NC(=O)[C@@H](NC(=O)[C@H](CO)NC(=O)[C@@H](NC(=O)[C@H](CCCCNC(C)=O)NC(=O)[C@H](Cc1c[nH]c2ccccc12)NC(=O)[C@H](CCCN=C(N)N)NC(=O)[C@H](CO)NC(=O)[C@H](CC(N)=O)NC(=O)[C@H](C)N)[C@@H](C)O)[C@@H](C)CC)C(=O)O
protein: Golgi-associated PDZ and coiled-coil motif-containing protein CAL PDZ (CALP) domain, PDB entry 4nmq
  Kd: 32300 nM (active)

## CC[C@H](C)[C@H](NC(=O)[C@@H](NC(=O)[C@H](CO)NC(=O)[C@@H](NC(=O)[C@@H]1CCCN1C(=O)[C@H](CCCCNC(C)=O)NC(=O)[C@H](CCCN=C(N)N)NC(=O)[C@H](CO)NC(=O)[C@H](CC(N)=O)NC(=O)[C@H](C)N)[C@@H](C)O)[C@@H](C)CC)C(=O)O
protein: Golgi-associated PDZ and coiled-coil motif-containing protein CAL PDZ (CALP) domain, PDB entry 4nmr
  Kd: 298000 nM (active)

## H-RWPTSK(Ac)I-OH
protein: Golgi-associated PDZ and coiled-coil motif-containing protein CAL PDZ (CALP) domain, PDB entry 4nmo
  Kd: 14900 nM (active)

## CC[C@H](C)[C@H](NC(=O)[C@@H](NC(=O)[C@H](CO)NC(=O)[C@@H](NC(=O)[C@@H]1CCCN1C(=O)[C@H](Cc1c[nH]c2ccccc12)NC(=O)[C@H](CCCNC(N)N)NC(=O)[C@H](CO)NC(=O)[C@H](CC(N)=O)NC(=O)[C@H](C)N)[C@@H](C)O)[C@@H](C)CC)C(=O)O
protein: Golgi-associated PDZ and coiled-coil motif-containing protein, PDB entry 4e34
  Kd: 970 nM (active)

## C[C@@H](O)[C@@H](C=O)[C@H]1CC(S)=C(C(=O)O)N1
protein: Probable L,D-transpeptidase LdtA, PDB entry 4jmx
  Kd: 62.1 nM (active)

## C/C=C(C)/C=C/C=C(C)/C=C/C1=C(C)CCCC1(C)C
protein: Cellular retinoic acid-binding protein 2 (R111K, R132L, Y134F, T54V, R59W mutation), PDB entry 4i9s
  Kd: 162 nM (active)
protein: Cellular retinoic acid-binding protein 2 (R111K, R132L, Y134F, T54V, R59W, A32W mutation), PDB entry 4i9r
  Kd: 112 nM (active)

## CC1=C(/C=C/C(C)=C/C=C/C(C)=C/CO)C(C)(C)CCC1
protein: bovine beta-lactoglobulin, PDB entry 1gx8
  Kd: 430 nM (active)
